PfG6PD inh – PfG6PD (Plasmodium falciparum) enzyme inhibition; PfGluPho enzyme, NADPH resazurin-diaphorase fluorescence; inhibition, % at 20 µM; 0.78% of 350,000 active;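 active = inhibition reaching at least a set limit at 20 µM in the primary screen, cut at about 59% in these data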;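 also: 0% = DMSO wells with substrate and 100% = DMSO wells lacking glucose-6-phosphate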
MBD2 DNA inh – inhibitors of human MBD2 binding to methylated oligonucleotide | Q9UBB5 | TR-FRET | inhibition, % at 4.4 µM | 0.31% of 370,000 active | AID 686964; in the data active = inhibition above about 13%
PRMT1 inh – inhibitors of human PRMT1. inhibition, % at 2.79 µM. 1.3% of 370,000 active. recombinant PRMT1, activity-based probe fluorescence polarization. Q99873;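 active = inhibition above about 21% made by adding two undisclosed values, limit read from the data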
PfM18AAP inh – blocks P. falciparum M18 aspartyl aminopeptidase | 1.2% of 290,000 active | inhibition, % at 7.35 µM | recombinant PfM18AAP, H-Glu-NHMec fluorogenic cleavage;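 active = inhibition above the campaign mean inhibition over all tested compounds plus 3 SD, cut at about 28% in these data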;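 also: 0% = plate median of test compound wells and 100% = 2 mM ZnCl2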
UHRF1 MBD2 ctr – blocks human UHRF1 binding to methylated DNA | UHRF1 binding to methylated oligo, TR-FRET | inhibition, % at 4.4 µM | 0.75% of 370,000 active | AID 687016; in the data active = inhibition above about 21%;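 also: UHRF1 SRA domain binding a hemimethylated CpG hairpin DNA probe; 0% = median of test compound wells and 100% = reference inhibitor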
Target sequence (Q96T88 whole entry, looked up, the tested form may be a part): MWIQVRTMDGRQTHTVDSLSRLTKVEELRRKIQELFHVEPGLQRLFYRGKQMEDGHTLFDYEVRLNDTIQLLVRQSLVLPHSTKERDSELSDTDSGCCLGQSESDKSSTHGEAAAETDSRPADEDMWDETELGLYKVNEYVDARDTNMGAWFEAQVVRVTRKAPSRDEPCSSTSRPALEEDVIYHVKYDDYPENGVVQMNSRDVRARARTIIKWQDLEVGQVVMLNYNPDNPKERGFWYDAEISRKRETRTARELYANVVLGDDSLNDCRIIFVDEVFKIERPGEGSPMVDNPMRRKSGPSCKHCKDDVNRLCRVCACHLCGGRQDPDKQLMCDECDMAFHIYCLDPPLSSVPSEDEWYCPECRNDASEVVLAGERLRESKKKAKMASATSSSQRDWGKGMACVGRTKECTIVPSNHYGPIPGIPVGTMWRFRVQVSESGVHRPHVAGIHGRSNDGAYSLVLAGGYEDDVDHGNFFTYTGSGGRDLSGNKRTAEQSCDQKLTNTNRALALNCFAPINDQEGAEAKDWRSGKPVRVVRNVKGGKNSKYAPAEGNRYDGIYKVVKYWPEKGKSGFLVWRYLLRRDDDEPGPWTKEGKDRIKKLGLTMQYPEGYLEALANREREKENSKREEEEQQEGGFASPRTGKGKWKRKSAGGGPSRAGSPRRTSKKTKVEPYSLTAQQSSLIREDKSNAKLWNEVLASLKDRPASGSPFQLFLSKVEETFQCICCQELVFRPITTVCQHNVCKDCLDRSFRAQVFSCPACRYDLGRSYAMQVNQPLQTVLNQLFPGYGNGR
PRMT1 inh conf – PRMT1 (human) inhibition, FP confirmation | inhibition, % at 2.79 µM | shares compounds with PRMT1 inh | AID 687036 | recombinant His-PRMT1, activity-based probe fluorescence polarization | 42% of 3,300 active;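 active = mean inhibition across replicates above the hit cutoff derived for the earlier primary screen, cut at about 22% in these data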
* hit, by the source's call. This is a sample that favours compounds with a hit; in the whole collection about 3.3% have one here.

Results for Cc1ccccc1CS(=O)(=O)c1nnc([C@H](CC(C)C)NC(=O)OC(C)(C)C)o1 ?
PfG6PD inh: 13; MBD2 DNA inh: -3; PRMT1 inh: 27*; PfM18AAP inh: -128; UHRF1 MBD2 ctr: 4; PRMT1 inh conf: 15

What do the screens show for `N#Cc1c(SCC(=O)Nc2ccccc2C(F)(F)F)sc2c(O)cc(=O)[nH]c12`?
PfG6PD inh: 15; MBD2 DNA inh: 13; PRMT1 inh: 31*; PfM18AAP inh: 19; UHRF1 MBD2 ctr: 31*; PRMT1 inh conf: 5

How did CCOc1cc2c3c(c1)C1(Nc4ccccc4S1)C(=O)N3C(C)(C)CC2C (stereo not drawn) do in these assays?
PfG6PD inh: 20; MBD2 DNA inh: -6; PRMT1 inh: 78*; PfM18AAP inh: 10; UHRF1 MBD2 ctr: -1; PRMT1 inh conf: 8

How did Oc1ccc(/C=N/n2c(-c3ccco3)csc2=Nc2cccnc2)c(O)c1 do in these assays?
PfG6PD inh: 23; MBD2 DNA inh: 5; PRMT1 inh: 29*; PfM18AAP inh: 12; UHRF1 MBD2 ctr: -14; PRMT1 inh conf: 4

What do the screens show for `O=C(N/N=C/C=C/c1ccco1)/C(=C/c1ccccc1)NC(=O)c1ccccc1`?
PfG6PD inh: 36; MBD2 DNA inh: -1; PRMT1 inh: 30*; PfM18AAP inh: 12; UHRF1 MBD2 ctr: -1; PRMT1 inh conf: 16

How did Nc1c(C(=O)NC2CCCC2)sc2nc(-c3cccs3)ccc12 do in these assays?
PfG6PD inh: 8; MBD2 DNA inh: -3; PRMT1 inh: 53*; PfM18AAP inh: 11; UHRF1 MBD2 ctr: 1; PRMT1 inh conf: 4

How did Brc1cccc(C2Nc3cccc4cccc(c34)N2)c1 do in these assays?
PfG6PD inh: 15; MBD2 DNA inh: 6; PRMT1 inh: 10; PfM18AAP inh: 24; UHRF1 MBD2 ctr: -1

How did N#CC1=C(N)NC(=S)C(C(N)=O)C1c1ccc(Cl)cc1Cl (stereo not drawn) do in these assays?
PfG6PD inh: 47; MBD2 DNA inh: -6; PRMT1 inh: 72*; PfM18AAP inh: 30*; UHRF1 MBD2 ctr: 0; PRMT1 inh conf: 34*

How did Cc1ccc2oc(C(=O)N(C)Cc3ccc(C)o3)c(C)c2c1 do in these assays?
PfG6PD inh: 31; MBD2 DNA inh: -3; PRMT1 inh: 51*; PfM18AAP inh: -73; UHRF1 MBD2 ctr: -1; PRMT1 inh conf: 64*

What do the screens show for `CC(=O)c1ccc(-n2c(CCC(=O)O)ccc2-c2cccs2)cc1`?
PfG6PD inh: -20; MBD2 DNA inh: 1; PRMT1 inh: 63*; PfM18AAP inh: -20; UHRF1 MBD2 ctr: -3; PRMT1 inh conf: 3

What do the screens show for `Cn1ncc2c(=S)nc(Cl)[nH]c21`?
PfG6PD inh: 30; MBD2 DNA inh: 2; PRMT1 inh: 31*; UHRF1 MBD2 ctr: 2; PRMT1 inh conf: 6

Results for COC(=O)c1ccc2nc(-c3ccco3)c(Cc3ccc(C)cc3)n2c1 ?
MBD2 DNA inh: 10; PRMT1 inh: 34*; UHRF1 MBD2 ctr: 23*; PRMT1 inh conf: 10

What do the screens show for `CC(=Nc1ccc(C)cc1C)c1sc2ccccc2c1O`?
PfG6PD inh: 10; MBD2 DNA inh: -1; PRMT1 inh: 27*; PfM18AAP inh: -11; UHRF1 MBD2 ctr: 1; PRMT1 inh conf: 16

What do the screens show for `O=C(NCCF)C1Nc2ccc(OC(F)(F)F)cc2C2C=CCC12` (stereo not drawn)?
PfG6PD inh: 8; MBD2 DNA inh: 2; PRMT1 inh: 29*; UHRF1 MBD2 ctr: -5; PRMT1 inh conf: -1

What do the screens show for `CC(=O)OCCNc1cc(Sc2nc3ccccc3[nH]2)c2nonc2c1[N+](=O)[O-]`?
PfG6PD inh: 65*; MBD2 DNA inh: -5; PRMT1 inh: 92*; PfM18AAP inh: -62; UHRF1 MBD2 ctr: -10; PRMT1 inh conf: 52*

How did Cc1c[nH]c2cccc(-c3ccccc3)c12 do in these assays?
MBD2 DNA inh: -6; PRMT1 inh: 0; UHRF1 MBD2 ctr: 1

Results for COc1ccccc1NC(=O)c1ccc(NC(=O)c2ccc(=O)[nH]c2)cc1 ?
PfG6PD inh: -5; MBD2 DNA inh: -5; PRMT1 inh: 5; UHRF1 MBD2 ctr: -2

How did O=C(CSc1ccc(-c2ccco2)nn1)c1ccc(F)cc1 do in these assays?
PfG6PD inh: 20; MBD2 DNA inh: 2; PRMT1 inh: 54*; PfM18AAP inh: -15; UHRF1 MBD2 ctr: 10; PRMT1 inh conf: 13

Results for C(=N\Nc1nncc2ccccc12)/c1ccccn1 ?
PfG6PD inh: 1; MBD2 DNA inh: 8; PRMT1 inh: 3; PfM18AAP inh: 21; UHRF1 MBD2 ctr: 1

What do the screens show for `CCOC(=O)CSc1nnc(NCC(=O)OC(C)C)c(=O)[nH]1`?
PfG6PD inh: 1; MBD2 DNA inh: 4; PRMT1 inh: 54*; PfM18AAP inh: -44; UHRF1 MBD2 ctr: 0; PRMT1 inh conf: 67*

How did CSc1nsc(/C=C/Nc2ccc(F)cc2)c1C#N do in these assays?
PfG6PD inh: 6; MBD2 DNA inh: 1; PRMT1 inh: 1; PfM18AAP inh: -4; UHRF1 MBD2 ctr: -4

What do the screens show for `COc1cccc(CNC(=O)[C@H]2CCCN2C(=O)[C@H]2CCCN2C(=O)c2ccc(F)c(F)c2)c1`?
MBD2 DNA inh: 2; PRMT1 inh: 0; UHRF1 MBD2 ctr: -2

What do the screens show for `COC(=O)[C@H](C)NC(=O)[C@@H]1CCCN1C(=O)CNP(=O)(OCc1ccccc1)OCc1ccccc1`?
MBD2 DNA inh: 2; PRMT1 inh: -1; UHRF1 MBD2 ctr: -1

Results for C=CCCC1CN(Cc2ccc(OC)cc2)S(=O)(=O)c2c(Oc3cc(C)c(C)c(C)c3)cccc2O1 (stereo not drawn) ?
MBD2 DNA inh: -4; PRMT1 inh: -1; UHRF1 MBD2 ctr: 1

How did O=C(OCCN1C(=O)c2cccc3c(N4CCOCC4)ccc(c23)C1=O)c1ccc(Cl)cc1 do in these assays?
PfG6PD inh: -9; MBD2 DNA inh: -7; PRMT1 inh: 29*; PfM18AAP inh: 0; UHRF1 MBD2 ctr: -10; PRMT1 inh conf: 1

How did Cc1ccc(NC(=O)CCC(=O)c2cc(C)sc2C)nc1 do in these assays?
PfG6PD inh: 12; MBD2 DNA inh: -5; PRMT1 inh: -2; UHRF1 MBD2 ctr: -2

How did O=C(Nc1ccc(Oc2ccsc2C(=O)O)cc1)c1ccccc1 do in these assays?
PfG6PD inh: -11; MBD2 DNA inh: -2; PRMT1 inh: 4; PfM18AAP inh: -8; UHRF1 MBD2 ctr: 6

What do the screens show for `CCn1c(=N)n(CC(=O)c2ccc(Cl)c(Cl)c2)c2ccccc21`?
PfG6PD inh: 52; MBD2 DNA inh: -1; PRMT1 inh: -3; PfM18AAP inh: 2; UHRF1 MBD2 ctr: 0

How did CCCOc1ccc(-c2c(C(=O)N/N=C/c3ccccc3OCC)nnn2-c2nonc2N)cc1 do in these assays?
PfG6PD inh: 4; MBD2 DNA inh: 1; PRMT1 inh: 0; PfM18AAP inh: -13; UHRF1 MBD2 ctr: 0

Screens as filed in PubChem.
